Assay outcomes (PubChem BioAssay)
HEK293 cAMP cs = counter-screen for TSHR agonists: cAMP increase in parental HEK293; parental HEK293 CNG cAMP sensor, membrane potential fluorescence; Potency, µM (series often up to 57.1 µM), inactives show at the top dose activation, most hits filed as activators; actives 2.5% (n = 73,000); note: % of control where 0% means no effect; nearly all actives have a fitted effect of over 55% in size
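Counterscreen for endogenous-receptor signalling: CNG-channel HEK 293 cells report cAMP rise by membrane depolarization. After 60 min dye equilibration with 100 uM RO 20-1724, compounds incubated 30 min before bottom-read fluorescence at 590 nm.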
GBA mod = modulators of human glucocerebrosidase; purified enzyme, resorufin glucoside fluorescence (screen aimed at inhibitors), 20 min; Potency, µM; actives 1.1% (n = 48,000); in the data active = potency below about 15 µM; inconclusive = mostly about 16 µM to 33 µM;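 note: the screen sought inhibitors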
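Compounds titrated against 0.2 nM normal enzyme, 30 uM resorufin beta-D-glucopyranoside substrate, citrate/phosphate buffer with taurocholate and tween-20, pH 5.9. Reaction ran 20 min at room temperature; fluorescence (Ex 548/Em 600) gave AC50.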
TSHR agonist = activates the human thyroid stimulating hormone receptor; P16473; HEK293-CNG-TSHR cells (CNG channel as cAMP sensor), membrane potential dye, cAMP; Potency, µM (top dose mostly 57.1 µM), for inactives: at the top dose activation, usual class: activators; actives 0.48% (n = 73,000); active = well fitted activation curve with a large enough effect in the main read-out, with a control signal flat, not every such curve was filed as active; inconclusive = small, poorly fitted or top-dose-only effect, or a change in a side signal; inactive = no such curve, though single readings can be large or run the other way; % of control where 0% means no effect;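 note: the control signal comes from parental cells without the receptor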
Target sequence (P16473 whole entry, looked up): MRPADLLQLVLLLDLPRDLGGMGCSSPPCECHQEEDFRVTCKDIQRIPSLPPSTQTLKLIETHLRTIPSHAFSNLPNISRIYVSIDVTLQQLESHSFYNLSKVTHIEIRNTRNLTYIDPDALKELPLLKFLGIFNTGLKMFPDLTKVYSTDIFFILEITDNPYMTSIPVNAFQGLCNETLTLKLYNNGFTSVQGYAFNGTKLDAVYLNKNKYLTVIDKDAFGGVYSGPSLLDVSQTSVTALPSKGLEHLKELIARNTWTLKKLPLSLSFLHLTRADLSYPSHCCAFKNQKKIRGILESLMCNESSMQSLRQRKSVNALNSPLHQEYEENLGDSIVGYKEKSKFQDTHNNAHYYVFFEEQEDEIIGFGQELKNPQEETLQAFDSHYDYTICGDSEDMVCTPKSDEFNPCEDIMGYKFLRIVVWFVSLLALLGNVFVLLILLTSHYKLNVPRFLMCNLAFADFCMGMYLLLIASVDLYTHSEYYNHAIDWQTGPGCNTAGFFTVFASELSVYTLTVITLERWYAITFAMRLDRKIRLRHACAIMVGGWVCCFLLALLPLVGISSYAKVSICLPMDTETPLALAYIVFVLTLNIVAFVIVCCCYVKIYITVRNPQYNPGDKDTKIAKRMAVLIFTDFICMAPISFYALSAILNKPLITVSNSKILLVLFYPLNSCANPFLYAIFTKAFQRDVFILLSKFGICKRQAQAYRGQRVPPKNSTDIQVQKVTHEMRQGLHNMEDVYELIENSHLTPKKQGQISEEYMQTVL
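HEK 293 cells stably expressing TSHR and a cAMP-gated CNG channel; parental CNG-only cells as counterscreen. Cells preloaded 60 min with membrane potential dye plus 100 uM RO 20-1724, then compound 30 min; fluorescence read at 590 nm.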
ERK AVP inh = blocks ERK signaling stimulated by vasopressin | Potency, µM (series often up to 57.5 µM), inactives show at the highest dose activity, negative = inhibition, usual class: inhibitors | AID 995 | actives 0.99% (n = 72,000) | HEK293-V1b, vasopressin-stimulated pERK AlphaScreen; note: % is set by controls: 0 for no effect and ±100 for the full control effect; nearly all actives have a fitted effect of over 55% in size
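V1b-HEK293 cells; cpd 30 min 37C; 25 nM vasopressin 5 min; lyse 10 min; AlphaScreen beads 5 hr RT. Normalized to DMSO basal and 25 nM vasopressin; AC50 by Hill fit.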
PK Bst = modulators of Bacillus stearothermophilus pyruvate kinase. purified pyruvate kinase, luminescence ATP production; ribose 5-phosphate activator present at AC10. Potency, µM. actives 1.2% (n = 51,000). AID 361; in the data active = potency below about 11 µM; inconclusive = mostly about 12 µM to 25 µM;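 the screen sought inhibitors and activators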;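 note: scaled between full activation by ribose 5 phosphate and full inhibition by luteolin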
FLuc inh = inhibitors of firefly luciferase; actives 2.2% (n = 72,000); Potency, µM (top dose mostly 57.1 µM), for the others: top-dose activity change, negative = inhibition, hits mostly inhibitors; purified firefly luciferase, luminescence, 8 min; P08659; note: % is set by controls: 0 for no effect and ±100 for the full control effect; nearly all actives have a fitted effect of over 40% in size
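Substrate buffer containing 10 uM ATP (pH 7.2 imidazole, Mg2+, KCl, detergent, BSA) is dispensed, compound pinned in, then luciferase/luciferin detector mix added. After 8 min at ambient temperature, light output is measured.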
Active calls of the source: *; [ ] = another dose, or the depositor's remark. In the library only some 6.1% were active in any assay of this set; here they are far more common. Unless noted, calls come from the whole dose curve; as a rule, active = well fitted curve in the direction sought with a large enough effect; inconclusive = small, poorly fitted or top-dose-only effect, or another doubt; inactive = no such curve, though single readings can be large; an effect the other way counts as inactive or inconclusive. Potency is the fitted concentration of half-maximal effect.

How did O=S1(=O)C=C(Sc2nc3cc(Cl)ccc3o2)c2ccccc21 do in these assays?
HEK293 cAMP cs: 7%; GBA mod: inactive; TSHR agonist: 2%; ERK AVP inh: 10µM*; PK Bst: >57; FLuc inh: -20%

What do the screens show for `CCN1CCC[C@H]1CNC(=O)c1c(O)c(Cl)cc(Cl)c1OC`?
HEK293 cAMP cs: -4%; TSHR agonist: 4%; ERK AVP inh: -7%; FLuc inh: 13µM*

How did Cc1occc1-c1nnc(SCC(=O)NCCc2ccccc2)n1Cc1ccccc1 do in these assays?
HEK293 cAMP cs: 20µM*; GBA mod: >77; TSHR agonist: inconclusive; ERK AVP inh: -22%; PK Bst: >57; FLuc inh: 1%

Results for COc1ccc(C2CC(C(F)(F)F)n3nc(C(=O)Nc4ccc5c(c4)OCO5)cc3N2)cc1 (stereo not given) ?
HEK293 cAMP cs: -23%; TSHR agonist: -20%; ERK AVP inh: 0%; FLuc inh: -4%

How did CC(C)/C(=N/[N+](C)(C)C)c1ccccc1 do in these assays?
HEK293 cAMP cs: -4%[11.4 µM]; TSHR agonist: -3%[11.4 µM]; ERK AVP inh: 3%[11.5 µM]; FLuc inh: 4%[11.4 µM]

What do the screens show for `Cc1cc(-c2cccs2)n[nH]1`?
HEK293 cAMP cs: -1%; TSHR agonist: 2%; ERK AVP inh: -3%; FLuc inh: 0%

How did Cc1ccc(C(C(=O)NC(C)(C)C)N(CC2CCCO2)C(=O)Cn2nnc(-c3ccc(C)o3)n2)cc1 (stereo not given) do in these assays?
HEK293 cAMP cs: 25µM*; GBA mod: >77; TSHR agonist: inconclusive; ERK AVP inh: -2%; PK Bst: >57; FLuc inh: 1%

Results for N#CCCn1c(=O)c(-c2ccc(F)cc2)nc2cnc(OCc3ccccc3)nc21 ?
HEK293 cAMP cs: 3%; TSHR agonist: -7%; ERK AVP inh: inconclusive; FLuc inh: 1%[11.4 µM]

What do the screens show for `C=CCn1c(SCc2nc3ccccc3c(=O)[nH]2)nnc1-c1cc2cc(Cl)ccc2o1`?
HEK293 cAMP cs: 32µM*; GBA mod: >77; TSHR agonist: inconclusive; ERK AVP inh: -20%; PK Bst: >57; FLuc inh: 0%

Results for CCOc1ccc(NC(=O)c2nccnc2CO)cc1 ?
HEK293 cAMP cs: 6%; GBA mod: >77; TSHR agonist: 2%; ERK AVP inh: -2%; PK Bst: inconclusive; FLuc inh: 16µM*

What do the screens show for `O=C(c1cnn2c(C(F)(F)F)cc(-c3ccc4c(c3)OCO4)nc12)N1CCCCC1`?
HEK293 cAMP cs: 20µM*; GBA mod: >77; TSHR agonist: inconclusive; ERK AVP inh: -16%; PK Bst: >57; FLuc inh: 4%

What do the screens show for `N#CCCCSc1nnc(-c2ccc(Cl)cc2)n1-c1ccccc1`?
HEK293 cAMP cs: 25µM*; TSHR agonist: inconclusive; ERK AVP inh: -25%; FLuc inh: -2%

Results for CCn1c(=O)cc(SCC(=O)N2CCN(c3ccccc3OC)CC2)c2ccccc21 ?
HEK293 cAMP cs: 14%; GBA mod: >77; TSHR agonist: 11%; ERK AVP inh: 25µM*; PK Bst: >57; FLuc inh: 1%

What do the screens show for `O=C(c1cc(-c2ccccc2O)on1)N1CCc2ccccc2C1`?
HEK293 cAMP cs: 7%; TSHR agonist: -12%; ERK AVP inh: inconclusive; FLuc inh: -8%

How did COc1ccc(-c2nnc3sc(-c4ccco4)nn23)cc1OC do in these assays?
HEK293 cAMP cs: 27%; ERK AVP inh: 21%; PK Bst: >57; FLuc inh: 1%

Results for CC(C)CC(=O)Nc1ccc(-c2cn3ccsc3n2)cc1 ?
HEK293 cAMP cs: -4%; TSHR agonist: -12%; ERK AVP inh: -28%; PK Bst: 2.7*; FLuc inh: 3.2µM*

Results for CCOC(=O)Nc1ccc2c(c1)N(C(=O)N(CC)CC)c1ccccc1CC2 ?
HEK293 cAMP cs: 6%[11.4 µM]; TSHR agonist: 3.2µM*; ERK AVP inh: 6%; FLuc inh: 0%

How did CCN(CC)S(=O)(=O)c1cccc(-c2nnc(SCC#N)n2Cc2ccccc2)c1 do in these assays?
HEK293 cAMP cs: inconclusive; GBA mod: >77; TSHR agonist: inconclusive; ERK AVP inh: -2%; PK Bst: >57; FLuc inh: -1%

Results for COc1ccc(C(=O)Nc2ccccc2C(N)=O)cc1 ?
HEK293 cAMP cs: -3%; GBA mod: >77; TSHR agonist: 4%; ERK AVP inh: -5%; PK Bst: inactive; FLuc inh: 13µM*

What do the screens show for `Cc1c(C(=O)Nc2ccc(N3CCOCC3)cc2)oc2ccccc12`?
HEK293 cAMP cs: -36%; GBA mod: >77; TSHR agonist: inconclusive; ERK AVP inh: -27%; PK Bst: inconclusive; FLuc inh: 2.5µM*

How did O=C(Nc1ccc(SC(F)F)cc1)c1ccc2nccnc2c1 do in these assays?
HEK293 cAMP cs: 6%; GBA mod: 12*; TSHR agonist: 0%; ERK AVP inh: 25µM*; FLuc inh: inconclusive

Results for CSC1=Nc2sc3c(c2C2=NCCN12)CCCC3 ?
HEK293 cAMP cs: inconclusive; GBA mod: 6.4*; TSHR agonist: inconclusive; ERK AVP inh: -25%; PK Bst: inactive; FLuc inh: -3%

What do the screens show for `COC(=O)[C@@H]1C[C@@H]2CC[C@@H](O)C[C@@H]2N1Cc1ccc(C)s1`?
ERK AVP inh: 8%

Results for C=Cc1ccc([C@H]2N[C@@H](C(=O)O)CC[C@@H]2C)cc1 ?
HEK293 cAMP cs: 1%[11.4 µM]; TSHR agonist: -5%[11.4 µM]; ERK AVP inh: 23%[11.5 µM]; FLuc inh: 1%[11.4 µM]

Results for COc1cc2cc[n+]3cc4c(OC)c(OC)ccc4cc3c2cc1OC ?
ERK AVP inh: 3%

How did COc1cccc(-c2ccc3ncnc(NCCN4CCOCC4)c3c2)c1 do in these assays?
HEK293 cAMP cs: 17%; TSHR agonist: 14%; ERK AVP inh: 0%; FLuc inh: -1%[2.29 µM]

How did Nc1nc2c([nH]c(=O)n2C2OC(CO)C(O)C2O)c(=O)[nH]1 (stereo not given) do in these assays?
ERK AVP inh: -11%

Results for Cc1ccccc1Nc1nc(CSc2nnc(-c3ccoc3C)n2C)cs1 ?
HEK293 cAMP cs: 26%; ERK AVP inh: -13%; FLuc inh: 25µM*

Results for Cc1cc2ccc(=O)oc2cc1OC[C@@H](O)C(C)(C)O ?
HEK293 cAMP cs: -6%; TSHR agonist: -10%; ERK AVP inh: -8%; FLuc inh: 1%[11.4 µM]

How did O=C1N/C(=C\c2ccccc2)c2ccccc21 do in these assays?
HEK293 cAMP cs: 18%; GBA mod: >77; TSHR agonist: 17%; ERK AVP inh: inconclusive; PK Bst: 5.6*; FLuc inh: -5%
